Assay results: PubChem BioAssay (NCATS)
Inconclusive results are not listed. A call without a number means that no potency is given here. Active and inactive are the calls of the source. Unless noted, calls follow the shape of the full dose curve.

Assays:
[1] = qHTS for Inhibitors of the Functional Ribonucleoprotein Complex (vRNP) of Lassa (LASV) Arenavirus: Viability assay - alamar blue signal for LASV Primary Screen (AID 1347083; calls by dose curve; tested in HEK293 reporter line; also: nearly all actives have a fitted effect of over 80% in size; also: potency is read from the fitted curve at half-maximal effect)
[2] = qHTS for Inhibitors of the Functional Ribonucleoprotein Complex (vRNP) of Lymphocytic Choriomeningitis Arenaviruses (LCMV): Viability assay - alamar blue signal for LCMV Primary Screen (AID 1347085; calls by dose curve; tested in HEK293 reporter line; also: nearly all actives have a fitted effect of over 80% in size; also: potency is read from the fitted curve at half-maximal effect)
[3] = molecular target: Nucleoprotein (Lymphocytic choriomeningitis virus (strain Armstrong)) (UniProt P09992); experiment: qHTS for Inhibitors of the Functional Ribonucleoprotein Complex (vRNP) of Lymphocytic Choriomeningitis Arenaviruses (LCMV): LCMV Primary Screen - GLuc reporter signal (AID 1347086); also: nearly all actives have a fitted effect of over 70% in size; also: potency is read from the fitted curve at half-maximal effect
Nucleoprotein (Lymphocytic choriomeningitis virus (strain Armstrong)), sequence (P09992 whole entry, looked up): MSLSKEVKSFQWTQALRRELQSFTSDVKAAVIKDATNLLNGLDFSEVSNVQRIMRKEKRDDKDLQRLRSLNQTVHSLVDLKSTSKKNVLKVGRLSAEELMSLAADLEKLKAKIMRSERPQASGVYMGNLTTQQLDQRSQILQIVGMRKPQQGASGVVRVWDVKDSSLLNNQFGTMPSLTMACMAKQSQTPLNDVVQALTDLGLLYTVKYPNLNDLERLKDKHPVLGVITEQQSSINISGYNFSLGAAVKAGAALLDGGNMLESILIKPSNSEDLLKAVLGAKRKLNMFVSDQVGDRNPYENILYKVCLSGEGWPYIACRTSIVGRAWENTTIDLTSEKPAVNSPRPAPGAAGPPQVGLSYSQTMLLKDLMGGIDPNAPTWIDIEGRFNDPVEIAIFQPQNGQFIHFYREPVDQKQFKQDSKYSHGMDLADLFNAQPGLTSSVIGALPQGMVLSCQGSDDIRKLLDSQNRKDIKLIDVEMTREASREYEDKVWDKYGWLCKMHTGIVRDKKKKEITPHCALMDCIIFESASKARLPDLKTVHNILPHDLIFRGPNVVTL

[4] = Primary qHTS for inhibitors of SARS-S pseudo-typed particle cell entry (AID 1479145); also: nearly all actives have a fitted effect of over 45% in size
[5] = Primary qHTS for Huh7 cytotoxicity: counterscreen for inhibitors of MERS-S pseudotyped particle cell entry (AID 1479147); settings: outcome: dose series up to 57.1 µM unless noted
[6] = Primary qHTS for inhibitors of MERS-S pseudo-typed particle cell entry (AID 1479149); also: nearly all actives have a fitted effect of over 60% in size
[7] = Primary qHTS for Vero E6 cytotoxicity: counterscreen for inhibitors of SARS-S pseudo-typed particle cell entry (AID 1479150); settings: outcome: dose series up to 57.1 µM unless noted
[8] = Confirmatory qHTS to identify inhibitors of SARS-CoV-2 cell entry (AID 1645844); also: potency is read from the fitted curve at half-maximal effect; nearly all actives have a fitted effect of over 45% in size
How it was run: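 Luminescence from a luciferase reporter, read 48 hr after pseudotyped-particle addition, gives entry signal, normalised to spike-bearing PP wells and bald PP lacking fusion protein wells. Cells are Expi293F stably expressing human ACE2, compound-pretreated 1 hr.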

[9] = Cytotoxicity counterscreen for inhibitors of SARS-CoV-2 cell entry (AID 1645845); also: nearly all actives have a fitted effect of over 50% in size
How it was run: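 48 h compound treatment (after 1 h preincubation), HEK293-ACE2 cells, 37 C/5% CO2; ATP luminescence endpoint; normalized to cell wells and media blanks.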

[10] = VSVG counterscreen qHTS to identify inhibitors of SARS-CoV-2 cell entry (AID 1645847); also: potency is read from the fitted curve at half-maximal effect; nearly all actives have a fitted effect of over 65% in size
How it was run: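 Counterscreen using VSV-G (not spike) pseudotyped MLV particles on ACE2-expressing Expi293F cells after 1 h compound preincubation; infection ran 48 h at 37 °C. Data normalized to VSV-G PP and bald-PP wells.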

[11] = Primary qHTS to identify inhibitors of SARS-CoV-2 cell entry (AID 1645846); settings: activity change, negative = inhibition: at 57.1 µM (top of the series) unless noted; also: nearly all actives have a fitted effect of over 45% in size; also: potency is read from the fitted curve at half-maximal effect
How it was run: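 Data are normalized to wells receiving SARS-CoV-2-S pseudoparticles and those given bald particles. Entry signal was luciferase luminescence in stable hACE2 Expi293F cells, 48 hr post-infection, after 1 hr compound pretreatment.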

[12] = Validation screen for inhibitors of Lassa infection (AID 463096); also: potency is read from the fitted curve at half-maximal effect
[13] = Inducers of the Endoplasmic Reticulum Stress Response (ERSR) in human glioma: Validation (AID 504836; active = well fitted curve in the direction sought with a large enough effect; an effect the other way counts as inactive or inconclusive)
How it was run: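 ERSR induction read as luciferase luminescence (Bright-Glo, 10 min at room temperature) in stably transfected human U87-MG glioma cells exposed to compounds for 16 h, using GRP78 as sensor.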

[14] = molecular target: Alpha-galactosidase (Coffea arabica) (UniProt Q42656); experiment: Counterscreen for Glucocerebrosidase Inhibitors: qHTS Assay for Coffee Bean alpha-Galactosidase at pH 4.5 (AID 957; active = well fitted curve in the direction sought with a large enough effect; an effect the other way counts as inactive or inconclusive)
Alpha-galactosidase (Coffea arabica), sequence (Q42656 whole entry, looked up): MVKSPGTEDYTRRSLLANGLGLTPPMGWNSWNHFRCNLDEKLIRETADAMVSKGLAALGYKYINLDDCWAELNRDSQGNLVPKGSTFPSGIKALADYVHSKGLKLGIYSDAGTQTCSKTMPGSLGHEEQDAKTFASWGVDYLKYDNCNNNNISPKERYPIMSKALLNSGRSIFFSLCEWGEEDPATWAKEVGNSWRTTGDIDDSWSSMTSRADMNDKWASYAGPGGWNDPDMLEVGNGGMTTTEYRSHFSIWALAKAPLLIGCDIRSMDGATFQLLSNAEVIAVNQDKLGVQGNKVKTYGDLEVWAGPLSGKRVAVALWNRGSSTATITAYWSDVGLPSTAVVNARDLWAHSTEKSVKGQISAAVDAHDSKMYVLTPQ
How it was run: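 Coffee bean enzyme (2 nM) with 80 uM 4-methylumbelliferyl alpha-D-galactopyranoside in 50 mM citric acid, 0.005% Tween-20, pH 4.5, 20 min at room temperature; compounds 0.7 nM–77 uM. Stopped at pH 10, fluorescence 365/440 nm; AC50 from Hill fits.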

[15] = molecular target: Alpha-galactosidase (Coffea arabica) (UniProt Q42656); experiment: Counterscreen for Glucocerebrosidase Inhibitors: qHTS Assay for Coffee Bean alpha-Galactosidase at pH 5.9 (AID 998; active = well fitted curve in the direction sought with a large enough effect; an effect the other way counts as inactive or inconclusive)
How it was run: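 Compounds were titrated from 0.7 nM to 77 uM against green coffee bean alpha-galactosidase (2 nM) using 80 uM fluorogenic 4-methylumbelliferyl substrate. After 20 min at room temperature, reactions were stopped at pH 10 and read by fluorescence.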

[16] = Confirmatory qHTS for VERO E6 Cytotoxicity Assay: Counterscreen for SARS-CoV-2 CPE Assay (AID 1508605); also: nearly all actives have a fitted effect of over 60% in size; also: potency is read from the fitted curve at half-maximal effect
[17] = Confirmatory qHTS for activators (rescue) of SARS-CoV-2 Cytopathic Effect (CPE) (AID 1508606); also: nearly all actives have a fitted effect of over 70% in size

In the case of `COc1cc(OC)c(C=CS(=O)(=O)Cc2ccc(OC)c(NCC(=O)O)c2)c(OC)c1`, the Potency [1] is reported as 217 nM (active), the Potency [2] is reported as 273 nM (active) and the Potency [3] is reported as 611 nM (active).

For `CC[C@]1(O)C[C@H]2CN(CCC3=c4ccccc4=N[C]3[C@@](C(=O)OC)(c3cc4c(cc3OC)N(C)[C@H]3[C@@](O)(C(N)=O)[C@H](O)[C@]5(CC)C=CCN6CC[C@]43[C@@H]65)C2)C1`, the Potency [1] was 38.5 nM (active), the Potency [2] was 10.9 nM (active) and the Potency [4] was “inactive”. The outcome [5] was “inactive”, the Potency [6] was “inactive” and the outcome [7] was “inactive”. The Potency [8] was 76.4 nM (active), the Potency [9] was “inactive” and the Potency [10] was 30.4 nM (active).

In the case of `C[C@H](NCc1ccc(OCc2cccc(F)c2)cc1)C(N)=O`, the Potency [1] is reported as 21700 nM (active), the Potency [2] is reported as 38500 nM (active) and the Potency [4] is reported as “inactive”. For the same compound, the outcome [5] was “inactive”, the Potency [6] was “inactive” and the outcome [7] was “inactive”. For the same compound, the Potency [9] was “inactive” and the Potency [11] was “inactive”.

For `CN[C@H]1CCc2cc(OC)c(OC)c(OC)c2-c2ccc(OC)c(=O)cc21`, the Potency [1] was “inactive”, the Potency [2] was 5.4 nM (active) and the Potency [3] was 17.2 nM (active). The Potency [8] was 38.3 nM (active), the Potency [9] was “inactive” and the activity change, negative = inhibition [11] was -76.7%. For the same compound, the Potency [10] was 171 nM (active).

For `C[C@@H]1[C@H](O)[C@@H](C)C=CC=CC=CC=CC=CC=CC=C[C@H](O[C@@H]2O[C@H](C)[C@H](O)[C@H](N)[C@@H]2O)C[C@@H]2O[C@](O)(C[C@@H](O)C[C@@H](O)[C@H](O)CC[C@@H](O)C[C@@H](O)CC(=O)O[C@H]1C)C[C@H](O)[C@@H]2C(=O)O`, the Potency [1] was 10900 nM (active), the Potency [2] was 8630 nM (active) and the Potency [3] was 4850 nM (active).

With `Cc1ccc(S(=O)(=O)Nc2nc3ccccc3nc2Nc2ccc3nsnc3c2)cc1` the Potency [1] was 1060 nM (active), the Potency [2] was 2110 nM (active) and the Potency [3] was 1330 nM (active). The Potency [9] was “inactive” and the activity change, negative = inhibition [11] was -18.1% [at 27.1 µM].

With `C=CC(=O)Nc1cccc(Oc2nc(Nc3ccc(N4CCN(C)CC4)cc3)ncc2Cl)c1` the Potency [1] was 2730 nM (active), the Potency [2] was 1720 nM (active) and the Potency [3] was “inactive”.

For `N#CC(=C(\N)Sc1ccccc1N)/C(C#N)=C(/N)Sc1ccccc1N`, the Potency [12] was 794 nM (active), the outcome [13] was “inactive” and the Potency [1] was “inactive”. The Potency [2] was “inactive” and the Potency [3] was “inactive”.

In the case of `CCN1CCCC1=O`, the Potency [1] is reported as “inactive”, the Potency [2] is reported as “inactive” and the Potency [4] is reported as “inactive”. For the same compound, the outcome [5] was “inactive”, the Potency [6] was “inactive” and the outcome [7] was “inactive”. The Potency [9] was “inactive” and the Potency [11] was “inactive”.

For `CO[C@H]1C[C@@H]2CC[C@@H](C)[C@@](O)(O2)C(=O)C(=O)N2CCCC[C@@H]2C(=O)O[C@H]([C@H](C)C[C@@H]2CC[C@H](OC(=O)C(C)(CO)CO)[C@H](OC)C2)CC(=O)[C@H](C)C=C(C)[C@@H](O)[C@@H](OC)C(=O)[C@H](C)C[C@H](C)C=CC=CC=C1C`, the Potency [1] was 12.2 nM (active), the Potency [2] was 27.3 nM (active) and the Potency [3] was 15.3 nM (active).

In the case of `FC(F)(F)c1ccc(Nc2nc3ccc(Oc4ccnc(-c5ncc(C(F)(F)F)[nH]5)c4)cc3[nH]2)cc1`, the Potency [1] is reported as 6110 nM (active), the Potency [2] is reported as 1370 nM (active) and the Potency [3] is reported as 3850 nM (active). The Potency [9] was “inactive” and the Potency [11] was 31600 nM (active).

In the case of `CC[C@H](NC(=O)[C@H](C)NC)C(=O)N1C[C@@H](O)C[C@H]1Cc1c(-c2[nH]c3cc(F)ccc3c2C[C@H]2C[C@H](O)CN2C(=O)[C@H](CC)NC(=O)[C@H](C)NC)[nH]c2cc(F)ccc12`, the Potency [1] is reported as 6850 nM (active), the Potency [2] is reported as 3850 nM (active) and the Potency [3] is reported as 7690 nM (active).

For `O=c1cc(N2CCOCC2)oc2c(-c3ccccc3)cccc12`, the outcome [14] was “inactive”, the outcome [15] was “inactive” and the Potency [12] was “inactive”. The Potency [1] was 15300 nM (active), the Potency [2] was “inactive” and the Potency [3] was “inactive”. The Potency [9] was “inactive” and the activity change, negative = inhibition [11] was -24.5%.

In the case of `COc1cc(Nc2nc3ccccc3nc2NS(=O)(=O)c2ccc(NC(=O)c3ccc(C)c(OC)c3)cc2)cc(OC)c1`, the Potency [1] is reported as 21700 nM (active), the Potency [2] is reported as 13700 nM (active) and the Potency [3] is reported as 27300 nM (active). The Potency [16] was “inactive”, the Potency [17] was “inactive” and the Potency [11] was “inactive”.

For `Cc1cc(C(=O)NOCCO)c(Nc2ccc(I)cc2F)n(C)c1=O`, the Potency [1] was 6850 nM (active), the Potency [2] was 863 nM (active) and the Potency [9] was “inactive”. For the same compound, the activity change, negative = inhibition [11] was -17.4%.

In the case of `CC(C(=O)O)c1ccc(C(=O)c2cccs2)cc1` (stereo not drawn), the Potency [1] is reported as “inactive”, the Potency [2] is reported as “inactive” and the Potency [4] is reported as “inactive”. For the same compound, the outcome [5] was “inactive”, the Potency [6] was “inactive” and the outcome [7] was “inactive”. For the same compound, the Potency [11] was “inactive”.

For `c1cncc(CN2CCC(n3ncc4c(N5CCOCC5)nc(-c5ccc6[nH]ccc6c5)nc43)CC2)c1`, the Potency [1] was 1220 nM (active), the Potency [2] was 2430 nM (active) and the Potency [16] was 2510 nM (active). For the same compound, the Potency [17] was “inactive”.

In the case of `COc1cc2ncnc(Nc3cc(Br)c(O)c(Br)c3)c2cc1OC`, the Potency [1] is reported as 611 nM (active), the Potency [2] is reported as 54.4 nM (active) and the Potency [9] is reported as “inactive”. For the same compound, the activity change, negative = inhibition [11] was -28.4%.

For `COc1cc(/C=C(\C#N)C(=O)Nc2nnc(C(F)(F)F)s2)ccc1OCc1ccc(C(F)(F)F)cc1C(F)(F)F`, the outcome [13] was “inactive”, the Potency [1] was “inactive” and the Potency [2] was “inactive”. The Potency [9] was “inactive” and the Potency [11] was “inactive”.

In the case of `Cc1cnc(NC(=O)Nc2cc(Br)c(C)cc2OC[C@@H]2CNCCO2)cn1`, the Potency [1] is reported as 2430 nM (active), the Potency [2] is reported as 10900 nM (active) and the Potency [11] is reported as 10000 nM (active).
